Over roughly 5,800 sequences, “enrichment r” has its median near 0.68; the highest 2% begin near 11. The entries come from a sample that favours the highest values as a whole.
T1: UNK ZnF1-6 (called full-length) (human, UniProt Q9C0B0 30-357)
T1 sequence: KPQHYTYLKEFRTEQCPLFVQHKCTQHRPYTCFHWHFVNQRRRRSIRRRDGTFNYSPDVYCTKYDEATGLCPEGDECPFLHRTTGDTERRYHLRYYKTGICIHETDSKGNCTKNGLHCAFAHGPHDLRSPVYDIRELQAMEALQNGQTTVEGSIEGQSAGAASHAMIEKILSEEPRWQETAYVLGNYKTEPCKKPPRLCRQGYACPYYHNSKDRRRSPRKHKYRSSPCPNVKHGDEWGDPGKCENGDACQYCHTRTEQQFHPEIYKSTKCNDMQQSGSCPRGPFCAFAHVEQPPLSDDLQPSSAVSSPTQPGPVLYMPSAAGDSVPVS

B1: chr6:57184343:57184440:+|3pUTR|ENSG00000112208|msi1_unk|FALSE|overlapping (ssRNA)
RNA: GGGAGUUCUACAGUCCGACGAUCUCUUCAGUUUUGUGAAUAACAAAACUAGCAAUAUUUUAAUUAUCUAUCUAGAGAUUUUUUAGAUUGAAUUCUUGUCUUGUACUAGGAUCUAGCAUAUUUCACUAUUCUGUGGAUGAAUACCAACAGAGGAUUGAGCAUCA
B2: chr22:43879677:43880794:-|three_prime_utr|ENSG00000100341|control|control|control (ssRNA)
RNA: GGGAGUUCUACAGUCCGACGAUCGAGAAAGGAGGACAGCCACAGAGACACAUGUCUUACUUUCAGAAUUUCCACGGGGGGACUAGGAGGGCAGCAUUGCUGGGGAGAGGGGCUCCUGUUCUGCCGUGGAGCUGCCCACGGAGCCAACAGAGGAUUGAGCAUCA
B3: chr3:115809552:115809653:-|3pUTR|ENSG00000185565|unk|total|mutant (ssRNA)
RNA: GGGAGUUCUACAGUCCGACGAUCCUCCCUCACCUCUCCUCACCUCCACCCCCUCCCCAGAGCACCCGUCAUGCCGCAAAUGCCCGGAAGUGCCAUUUUCAUUUUCUCCACUGUGCGUGUGUGCUCAAGUCUUUCGCUCUCACGCAACAGAGGAUUGAGCAUCA
B4: chr4:145760401:145760502:-|3pUTR|ENSG00000151612|unk|FALSE|unique (ssRNA)
RNA: GGGAGUUCUACAGUCCGACGAUCUCCGUACUUUUCUCUGAAAGGAAUCUUGUCUUGUUAAACCCUAAAGAGAGUGUCCUUAAUAGCAAUCAGCACUUGUAAGCUUAUAUACUGGUGCAUUUGGUUUUCUGUUGGGUGAAUGCGCAACAGAGGAUUGAGCAUCA
B5: chr12:56205560:56205676:-|3pUTR|ENSG00000181852|unk|FALSE|unique (ssRNA)
RNA: GGGAGUUCUACAGUCCGACGAUCCUCUUGUGGCACAGGCCAUAAUUGUUCCAUAGACCCCUCUCUAGCCCUGUGACUGUAGUUAGUUACUUUGAUAAUUUUCUUUGGCCAUUGUUUGUUUAUAUUUCACAAACUCCACCUACUCAACAGAGGAUUGAGCAUCA
B6: chr1:160214333:160214525:+|3pUTR|ENSG00000162734|msi1|FALSE|unique (ssRNA)
RNA: GGGAGUUCUACAGUCCGACGAUCCUACAGUGUUUUCCUUUGCACCGAUCCCCACCCCAAUUCAAUCCCGGAAGGGACUUACUUAGGAAACCCUUCUUUACUAGAUAUCCUGGCCCCCUGGGCUUGUGAACACCUCCUAGCCACCAACAGAGGAUUGAGCAUCA
B7: chr11:2944997:2945113:-|3pUTR|ENSG00000205531|unk|FALSE|unique (ssRNA)
RNA: GGGAGUUCUACAGUCCGACGAUCCUGUGUAGAGUAGGGCCCUGUUCUCCUUAGGAUGUUGCUUCUUGAUUUUUUUUUUUUUUUAGGGGUGGGUCAGGGUUGUGACACACCAGCCCAGGUGAGAGCUGCUGCGGGUCACCUCAUCAACAGAGGAUUGAGCAUCA
B8: chr17:50110931:50111032:+|3pUTR|ENSG00000005882|unk|FALSE|unique (ssRNA)
RNA: GGGAGUUCUACAGUCCGACGAUCUGUGCCCAGACAUGUGUGCUCAGGGUGGCUUUCUCCCUAGGACCUUCUGUGUAUAUAGUUAGUUUUAUAACCCUGAAUGCCCCCACCCUUCCCCUAAGCACACAGGGGUUAAAGCUGUGUCAACAGAGGAUUGAGCAUCA
B9: chr4:48579112:48579224:-|CDS|ENSG00000075539|unk|FALSE|bound_elsewhere (ssRNA)
RNA: GGGAGUUCUACAGUCCGACGAUCCUCUAUUGCCCUAGCUCGAUAGAUUUACAAACUUUAGCAGAAUGGAACUCUUCUCCUAUUAGCCACCAGUUUGAUGUGAUUAGUCCAUCACAUAUAUGGAUAUUUGCACAUGUGACCCAACAACAGAGGAUUGAGCAUCA
B10: chr20:63933867:63933968:+|3pUTR|ENSG00000101152|msi1|FALSE|unique (ssRNA)
RNA: GGGAGUUCUACAGUCCGACGAUCAUCAGAGUGGGCCCCUUGCCAGGUGGCUUUUCAGUUACAGAGUCCAGUGGACCAUUUUGUAGAACCAUGCAGCUCCCUGCGGAAGGUGGGGUAGGGUGGGAAAGAGGAGCAGGUCUGGAGCAACAGAGGAUUGAGCAUCA
B11: chr19:12699869:12699961:-|3pUTR|ENSG00000105576|msi1_unk|FALSE|overlapping (ssRNA)
RNA: GGGAGUUCUACAGUCCGACGAUCGAGGGUGGGGGUGUAGUUACUUCCCAGUUGGCCAGAAAACUGGGCCUUGCAGACCCCCUUAGCAUUUUUUCCCUUUUUUUCCUUCCCUGCUUUCUACUUCUUUGGGGAGCCCCUUGUGUUCAACAGAGGAUUGAGCAUCA
B12: chr15:74955373:74955475:-|3pUTR|ENSG00000178718|unk|FALSE|unique (ssRNA)
RNA: GGGAGUUCUACAGUCCGACGAUCGGACAGUUUUCCUUUCUAGUUUUCUUUCCCCUGCUUCAGAGGAGCAUCUCUGAGGGUUCUAGCUCUUUUAACACCCCUUUUCCCCCUGCUGGCCCAGAGGGAGACCCAGGACUGAACUCUCAACAGAGGAUUGAGCAUCA
B13: chr17:27756765:27757353:-|three_prime_utr|ENSG00000007171|control|control|control (ssRNA)
RNA: GGGAGUUCUACAGUCCGACGAUCCAAGUCUUAUUUCCUCAACGUUGCUCCCCAUCAAGCCCUUUACUUGACCUCCUAACAAGUAGCACCCUGGAUUGAUCGGAGCCUCCUCUCUCAAACUGGGGCCUCCCUGGUCCCUUGGAGCAACAGAGGAUUGAGCAUCA
B14: chr12:53210768:53210868:-|3pUTR|ENSG00000172819|msi1_unk|FALSE|overlapping (ssRNA)
RNA: GGGAGUUCUACAGUCCGACGAUCAGGGGGGAUGCUGCUUAGCUGAUCCCGCCCUGACCCAGAGGAAGCCUCUAUUUAUUUAUUAGCUUUUGUUUACACCGUGGAAUUGACCCCUUCCUCCAGGGGUCUUGGGUGGGGGAGCCCCAACAGAGGAUUGAGCAUCA
B15: chr17:49053040:49053141:+|3pUTR|ENSG00000159217|unk|FALSE|unique (ssRNA)
RNA: GGGAGUUCUACAGUCCGACGAUCCUCAGCUCCUGUGAGGGGUCUGGUUAGGAGAGAGCCAUUUUUAAGGACAGGGAGUUUUAUAGCCCUUUUCUACUUUCCUCCCCUCCUCCCAGUCCUUAUCAAUCUUUUUUCCUUUUUCCUCAACAGAGGAUUGAGCAUCA
B16: chr19:3536616:3536717:+|3pUTR|ENSG00000105325|msi1|total|mutant (ssRNA)
RNA: GGGAGUUCUACAGUCCGACGAUCACCGCCGCAGGGCCAGGCGGACGGCGUGAGGUUUGUGUUGGGGCUGGUUCUGCCCAUGCCCGGGGGUGGGGGAGCUCCCAGGACAGACCAGCCUUGUUUCUCAUGUAAUGCAGUGACGCUCAACAGAGGAUUGAGCAUCA

These binders were tested against T1, UNK ZnF1-6 (called full-length) (assay: nsRBNS (natural sequence RNA bind-n-seq); RBNS binding buffer (assumed for nsRBNS): 25 mM Tris pH 7.5, 150 mM KCl, 3 mM MgCl2, 0.01% Triton X-100, 500 ug/ml BSA, 20 U/ml SUPERase-In, 4 C; UNK is unkempt and MSI1 is Musashi-1; names of the RNAs are library labels; protein concentration not given here; high values mean tight binding).

Compared with B1, B2 is lower in binding signal: 6.31 enrichment R for the first, 1.05 enrichment R for the second.

Going from B3 to B4, the binding signal falls from 1.88 enrichment R to 0.364 enrichment R.

Going from B5 to B6, the binding signal falls from 33.5 enrichment R to 2.33 enrichment R.

First: B7
Second: B8
The binding signal of the first is higher: 22 enrichment R for the first, 6.79 enrichment R for the second.

Going from B9 to B10, the binding signal falls from 1.85 enrichment R to 1.29 enrichment R.

Going from B11 to B12, the binding signal falls from 15.5 enrichment R to 10.8 enrichment R.

First: B13
Second: B14
The binding signal of the first is lower: 0.605 enrichment R for the first, 2.83 enrichment R for the second.

First: B15
Second: B16
The binding signal of the first is higher: 3.9 enrichment R for the first, 0.79 enrichment R for the second.

Source: article PMC12136788
